# Cl transport mod = modulates chloride dependent transport by human KCC2; Q9H2X9; KCC2 cells, thallium flux FluoZin-2 fluorescence; B-score of Tl+ flux slope (higher = more flux/activation; lower = inhibition) at 10 µM; 190,000 compounds, 2.2% hits; AID 1456;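 active = thallium flux slope and its plate-corrected score both differing from the plate sample mean at a set confidence after two filtering rounds, in either direction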;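 note: slope of fluorescence scaled to starting intensity during 10 to 20 s after thallium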
# Lmaj promast = inhibitors of Leishmania major promastigote growth. AID 1063. inhibition, % at 10 µM. 200,000 compounds, 9% hits. Leishmania major promastigotes, resazurin fluorescence viability; in the data active = inhibition above about 50%;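 note: promastigotes grown with compound for 44 hours at 28 °C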
# Calpain2 inh = calpain II (pig) inhibition; inhibition, % at 16 µM; 220,000 compounds, 0.37% hits; purified calpain II, fluorogenic peptide substrate, 30 min;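 active = inhibition above about 50%, limit read from the data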
# ROMK primary = modulates human ROMK potassium channel activity | P48048 | Tet-inducible ROMK, thallium flux fluorescence; actives lie on both sides | B-score at 10 µM | 130,000 compounds, 2% hits | AID 1918;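 active = signal ratio slope over the read window, or its plate-corrected B-score, at least 3 SD from the plate mean, either direction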;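 note: B-score of the F/F0 ratio slope over 7 to 12 s after thallium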
# Target sequence (P48048 whole entry, looked up): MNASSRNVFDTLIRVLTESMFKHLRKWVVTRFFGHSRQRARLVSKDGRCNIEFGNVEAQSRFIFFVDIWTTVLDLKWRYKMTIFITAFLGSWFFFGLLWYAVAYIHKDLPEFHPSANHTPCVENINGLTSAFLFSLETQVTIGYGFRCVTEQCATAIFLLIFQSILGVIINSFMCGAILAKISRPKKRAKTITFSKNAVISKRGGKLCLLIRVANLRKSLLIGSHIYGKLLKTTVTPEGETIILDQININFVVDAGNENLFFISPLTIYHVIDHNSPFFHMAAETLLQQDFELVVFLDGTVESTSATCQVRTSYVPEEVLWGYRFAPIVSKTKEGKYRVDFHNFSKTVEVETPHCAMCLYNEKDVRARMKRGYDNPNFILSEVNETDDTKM
# WT yeast gro inh = growth inhibition of WT yeast, mitochondrial fusion screen; mitochondrial fusion phenotypic screen, WT strain; inhibition, % at 10 µM; 190,000 compounds, 2.1% hits; in the data active = inhibition above about 58%; tested in S. cerevisiae
# An asterisk follows results filed as active; / = no result shown. Only some compounds are listed: those with a hit (about 12% of all), similar ones and a draw of the others.
SMILES,Cl transport mod,Lmaj promast,Calpain2 inh,ROMK primary,WT yeast gro inh
CCOC(=O)C1(Cc2cccc(OC)c2)CCN(Cc2cnc(N)nc2)CC1,/,-2.5,-28.6,-0.089,2.0
COC(=O)c1ccc2c(c1)N(Cc1ccccc1F)C(=O)c1ccccc1S2=O (stereo not drawn),-0.254,100.1*,-8.5,/,19.0
CCCCCCP(=O)(O)c1ccccc1,0.465,-6.9,-10.7,/,60.8*
CCCCOc1ccc(N2CC(C(=O)NCCc3ccc(OC)c(OC)c3)CC2=O)cc1 (stereo not drawn),0.279,4.2,-47.9,0.297,-14.8
CSc1nc2ccc(NS(=O)(=O)c3cccc(Cl)c3Cl)cc2s1,-1.45,-6.5,-3.4,/,80.8*
O=C(Cn1cncc1-c1ccc([N+](=O)[O-])cc1)Nc1ccccc1F,1.76,51.9*,1.5,0.154,-4.3
Cc1ccc(N(C(=O)CNC(=O)c2ccco2)C(C(=O)NC2CCCC2)c2cccnc2)cc1C (stereo not drawn),-0.368,-10.9,-15.4,/,-13.0
O=C(O)CCCCCCCCCCP(=O)(c1ccccc1)c1ccccc1,0.228,/,-14.8,0.0176,/
COc1ccc(N(CC(=O)Nc2ccc3c(c2)OCO3)S(=O)(=O)c2ccccc2)cc1OC,-0.213,/,-10.4,-1.01,/
COC(=O)c1ccc2c(c1)S(=O)(=O)NC(=NCc1ccco1)S2,0.173,95.8*,-19.2,/,-0.6
NS(=O)(=O)c1ccc(NC(=O)COC(=O)COc2ccc3ccccc3c2)cc1,1.49,-9.9,19.3,0.533,5.8
O=c1cc2c(nn1Cc1cccc(Cl)c1)-c1ccccc1CC2,/,7.5,28.3,-0.634,80.5*
O=C(CCSc1ccc(Cl)cc1)Nc1cccnc1,-0.184,5.3,-11.5,3.04,7.7
CCOc1cc(C2NC(=O)N(C)C(C)=C2[N+](=O)[O-])ccc1OC(C)=O (stereo not drawn),/,-4.0,-9.5,0.32,3.2
CC1CCCCN1CC(=O)Nc1cc(S(=O)(=O)N2CCOCC2)ccc1N1CCCC1 (stereo not drawn),0.23,2.0,-38.5,-1.22,-7.8
OCCC1CN(Cc2cnc(-c3ccccc3)s2)CCN1C1CCCCC1 (stereo not drawn),-0.343,81.1*,-13.4,0.101,-7.9
COc1cc(/C=N/NC(=O)CSc2n[nH]c(=O)[nH]c2=O)cc(OC)c1O,-0.0409,-5.9,-15.8,-0.188,-1.8
Cc1cc(C)c2nc(NNC(=O)c3cc(-c4cccs4)nc4ccccc34)sc2c1,1.05,-1.9,-31.3,0.124,63.7*
CCc1c(C)nc(Nc2nc(C)c3cc(OC)ccc3n2)[nH]c1=O,/,98.4*,-118.6,0.477,49.2
COc1cccc2sc(N(CCN(C)C)C(=O)/C=C/c3cccs3)nc12,0.44,6.9,-35.5,-0.278,15.8
CCOc1cc(C)c(Cl)cc1S(=O)(=O)NCCOC,1.17,-4.0,-2.0,1.38,3.0
CCn1cc([N+](=O)[O-])c(C(=O)N2N=C(c3cccc4ccccc34)CC2c2ccccc2O)n1 (stereo not drawn),-0.244,74.0*,-54.8,0.0105,-5.2
CN1CCN(c2nc(-c3ccccn3)nc3ccccc23)CC1,0.381,99.9*,18.1,/,9.1
CC(C)(C)C(=O)c1sc2nc(-c3cccs3)cc(C(F)(F)F)c2c1N,/,53.9*,-150.6,/,6.5
COc1ccc2cc(CN(C(=O)Nc3ccccc3OC)C3CCCC3)c(=O)[nH]c2c1,0.314,53.1*,-7.1,/,3.2
SMILES,Cl transport mod,Lmaj promast,Calpain2 inh,ROMK primary,WT yeast gro inh
N#Cc1cc2cc3c(cc2nc1N1CCOCC1)OCO3,-0.249,-2.7,-452.9,/,-2.0
Cn1cc(/C=N/n2cnc3scc(-c4ccc(Cl)cc4)c3c2=O)c2ccccc21,/,59.4*,-72.7,0.229,15.2
O=C(Nc1cccc2cccnc12)c1cccnc1,-1.89,24.4,-9.2,-0.0494,-43.1
O=[N+]([O-])/C(C(Cl)=C(Cl)Cl)=C(/Sc1ccccc1)N1CCCCC1,0.00973,/,2.9,/,/
N=C(c1ccc([N+](=O)[O-])cc1)N1CCCCCC1,0.285,-6.5,-26.2,0.388,1.7
Cc1cc2ccccn2c1C(=O)c1ccncc1,-0.15,14.2,3.1,/,-11.2
CCCc1[nH]nc2c1C(c1ccc(O)cc1OCC)C(C#N)=C(N)O2 (stereo not drawn),-1.05,55.6*,-10.8,-4.49*,-1.5
Cc1ccc(NC(=O)Cn2nc(C)c(S(=O)(=O)N(C)C)c2C)cc1,0.623,-4.7,6.7,-0.542,-5.7
COc1ccccc1C(=O)NCC1CCN(c2ccc(S(=O)(=O)N3CCOCC3)cc2)CC1,1.26,99.6*,-9.4,0.794,-8.3
CC/C(=N\NC(=S)Nc1ccc(OC)cc1)c1ccc(OC(F)F)cc1,8.7*,-3.9,13.6,/,48.6
Brc1ccc(C2=Nn3c(nnc3-c3n[nH]c4c3CCC4)SC2)cc1,-0.635,59.2*,-18.4,/,-4.8
CC1=NN2C(=N)/C(=C\c3cc(C)n(-c4ccc(C)cc4)c3C)C(=O)N=C2S1,0.067,/,-106.7,-1.34,/
Cn1c(NCc2ccco2)nc2c1c(=O)n(Cc1ccc(Cl)c(Cl)c1)c(=O)n2C,/,16.1,86.3*,-0.827,15.7
C=CCc1cc(Cl)ccc1OCCOCCNCCOC,0.455,99.4*,-5.4,-0.196,-1.7
COC(=O)c1ccc(NC(=O)CN2C(=O)CNC2=O)cc1,0.524,90.7*,-42.9,-0.0347,10.7
Cc1ccc(N2CC(=O)N(c3ccc(C)cc3)CC2=O)cc1,-0.201,/,2.5,/,/
Cn1cc([N+](=O)[O-])c(C(=O)N/N=C/c2cc3c(cc2Br)OCO3)n1,/,-0.9,1.8,/,10.4
CC(C)(C)NC(=O)COc1ccc(CNCc2cccs2)cc1,0.0378,76.7*,-14.0,/,1.7
CCN(CC)C(=O)CN(C#N)c1nc(NC(C)C)nc(NC(C)C)n1,-0.249,-6.1,-34.8,0.344,24.9
O=C(CSc1ccc(Br)cc1)N1CCN(C(=O)c2ccco2)CC1,-0.845,-3.9,-27.6,0.0649,-6.4
COC(=O)c1c(C)oc(C)c1S(=O)(=O)N(C)C1CCCCC1,-0.0283,/,-17.8,/,/
Cn1c(Cn2cnc3ccccc32)nnc1SCc1ccccc1,/,-4.1,-31.1,-1.38,-1.8
CC/C(C)=N\Nc1nc(-c2cc3cc(OC)ccc3oc2=O)cs1,0.594,/,-18.2,/,/
CCc1ccc(NC(=O)C(C)OC(=O)c2ccc(NS(=O)(=O)c3ccc(C)c([N+](=O)[O-])c3)cc2)cc1 (stereo not drawn),-0.0757,64.4*,-10.0,1.03,-3.9
COc1ccc(C(=O)NC(=S)NNC(=O)c2ccc(NC(=O)C(C)C)cc2)cc1,0.196,70.7*,-21.6,/,-27.6
CN(/N=C/c1ccncc1)C1=NS(=O)(=O)c2ccccc21,-0.916,6.2,-17.0,0.352,13.4
Nc1nnc(SCC(=O)OCC(=O)Nc2ccccc2)s1,-0.479,-2.6,-17.9,0.166,-1.9
CCOC(=O)Nc1ccc2c(c1)N(C(=O)N(CC)CC)c1ccccc1CC2,-1.4,16.8,19.1,-1.59,41.6
CC(Oc1ccc(Cl)cc1Cl)c1nc(-c2ccc(NC(=O)c3cccnc3)cc2)no1 (stereo not drawn),0.508,95.2*,-2.7,0.0379,37.1
Cc1c(NS(=O)(=O)c2ccc(N(C)C3CCCCC3)c([N+](=O)[O-])c2)c(=O)n(-c2ccccc2)n1C,-2.59,50.5*,-29.6,/,12.5
